The results in this text go back to PubChem BioAssay (NCI).

Structures are written as SMILES. Compounds without any hit were thinned out: in the full panel of roughly 83,000, 20% have a hit.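 Interpretation: 100, growth as untreated; towards 0, rising growth inhibition; 0, no net growth; 0 to -100, cell death. Compounds scoring below 10 were considered active.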 A number with no mark means an inactive call. The source made the active and inactive calls.

Common to all, as to experiment: NCI-60 one-dose screen, 48 h (100 = growth as untreated, 0 = no growth, -100 = all killed)
Conditions in all cases: 10 µM unless noted

Experiment [1] relates to SK-MEL-2 melanoma.
The subject of experiment [2] is EKVX NSCLC.
The subject of experiment [3] is SN12C renal.
Experiment [4] deals with UO-31 renal.
Experiment [5] has as its system TK-10 renal.
Experiment [6] deals with ACHN renal.
Experiment [7] deals with CAKI-1 renal.
Experiment [8] concerns A498 renal.
Experiment [9] relates to CCRF-CEM leukemia.
For experiment [10], the system named is SR leukemia.
In experiment [11] the test system is RPMI-8226 leukemia.
Experiment [12] has as its system OVCAR-8 ovarian.
Experiment [13] deals with OVCAR-5 ovarian.
Experiment [14] concerns OVCAR-4 ovarian.
Experiment [15] relates to SK-OV-3 ovarian.
The test system of experiment [16] is IGROV1 ovarian.
Experiment [17] deals with OVCAR-3 ovarian.
For experiment [18], the system named is HS 578T breast.
Experiment [19] has as its system NCI/ADR-RES ovarian.
Experiment [20] has as its system MOLT-4 leukemia.

Consider `CC(SC(C)C(=O)N/N=C/c1cccc(Cl)c1)C(=O)N/N=C\c1cccc(Cl)c1` (stereo unspecified), for which the growth is 95.8% in [1]; 94.9% in experiment [2]; 63.9% in experiment [3]; 90.2% in experiment [4]; 105% in experiment [5]; 44% in [6]. The growth in experiment [7] is 91.6%; in [8], 102%; in [9] it was 48.6%; in [10], 15.8%; in experiment [11], 64.4%; in [12], 68.1%. Besides, the growth in experiment [13] is 115%; in [14] it was -11.1% (active); in [15], 90.5%; in [16], 70.3%; in experiment [17], -30.2% (active); in experiment [18], 86%. Also, the growth in experiment [19] was 94.5%.

As to `N/C(=C\C(=O)n1nc(-c2ccccc2)cc1N)c1ccccc1`, the growth in experiment [1] is -16.7% (active); in experiment [2], 69.5%; in experiment [3] it was 62.1%; in [4] it was 38.2%; in experiment [5], 101%; in experiment [6], 63.7%. The growth in experiment [7] was 65.3%; in experiment [8], 67.8%; in experiment [9], 40.1%; in [20] it was 43%; in experiment [11] it was 42.8%; in [12], 60.6%. Also, the growth is 72% in experiment [14]; 65.5% in experiment [15]; 16.5% in experiment [16]; 20.2% in experiment [17]; -6.87% (active) in experiment [18]; 17% in [19].

For `COc1cccc(-c2nc3sccn3c2-c2ccnc(NCCN3CCCNS3(=O)=O)n2)c1`, the growth in experiment [1] was 86.3%; in experiment [2] it was 110%; in experiment [3] it was 60.8%; in [4], 70.7%; in experiment [5] it was 115%; in experiment [6] it was 48.4%. Also, the growth in [7] is 44.6%; in [8], 108%; in [9], 68.1%; in [10], 59.5%; in experiment [11], 102%; in experiment [12], 83.8%. The growth was 112% in experiment [13]; 81.5% in experiment [14]; 54.8% in [15]; 75% in [16]; 102% in experiment [17]; 105% in experiment [18]. In experiment [19], the growth is 105%.

Consider `O=C1NN(C(=O)c2ccccc2)C(c2ccc(Cl)c(Cl)c2)=C/C1=C\c1ccccc1[N+](=O)[O-]`, for which the growth was 10.9% [6.75 µM] in experiment [1]; 32% [6.75 µM] in experiment [2]; 30.7% [6.75 µM] in [3]; -3.12% [6.75 µM] (active) in experiment [4]; 42.1% [6.75 µM] in experiment [5]; 24% [6.75 µM] in experiment [6]. Further, the growth in experiment [7] was 24.1% [6.75 µM]; in [8] it was -10.9% [6.75 µM] (active); in experiment [9], 17.4% [6.75 µM]; in experiment [10], 6.01% [6.75 µM] (active); in experiment [11], 2.27% [6.75 µM] (active); in [12] it was 30.3% [6.75 µM]. Further, the growth is -18.6% [6.75 µM] (active) in experiment [13]; 12.2% [6.75 µM] in experiment [14]; 37.1% [6.75 µM] in [15]; 19.3% [6.75 µM] in experiment [16]; 15.9% [6.75 µM] in experiment [17]; 30.8% [6.75 µM] in [18]. Further, the growth in experiment [19] is 17.7% [6.75 µM].

For `COc1cc(OC)c(Cl)cc1N`, the growth is 116% in experiment [1]; 118% in experiment [2]; 93.1% in [3]; 91.3% in experiment [4]; 105% in [5]; 101% in [6]. Further, the growth in experiment [7] was 91.6%; in experiment [8] it was 90.9%; in [9], 97.3%; in [10], 109%; in experiment [11] it was 104%; in experiment [12] it was 104%. The growth in experiment [13] was 111%; in experiment [14], 109%; in [15], 100%; in experiment [16], 114%; in experiment [17] it was 103%; in experiment [18], 77.9%. In addition, the growth in [19] is 109%.

On to `O=C(Nc1ccc(Br)cc1)c1ccc(Cl)c(Cl)c1`, for which the growth is 102% in [1]; 24% in [2]; 60.7% in experiment [3]; 59.1% in [4]; 107% in experiment [5]; 18.1% in experiment [6]. Moreover, the growth was 8.9% (active) in experiment [7]; 65.7% in experiment [8]; 1.53% (active) in experiment [9]; 23.3% in experiment [20]; -6.3% (active) in experiment [11]; 89.3% in [12]. Further, the growth in experiment [13] is 72%; in experiment [14] it was 28.8%; in experiment [15], 63.7%; in experiment [16], 66.7%; in experiment [17] it was 16%; in [18] it was 79.6%. The growth in experiment [19] is 36.6%.

With `O=C(CCCN1CCC(O)(c2ccc(Br)cc2)CC1)c1ccc(F)cc1`, the growth in experiment [1] is 100%; in experiment [2], 91%; in [3], 72.8%; in experiment [4], 45.6%; in experiment [5], 96.6%; in experiment [6], 72.5%. The growth in experiment [7] was 82.1%; in [8] it was 82.2%; in experiment [9] it was 63.8%; in experiment [20] it was 60.3%; in [11], 73.4%; in experiment [12], 79.3%. The growth was 80% in experiment [13]; 64.7% in experiment [14]; 86% in experiment [15]; 74% in [16]; 90% in experiment [17]; 74% in experiment [19].
